Reference: the supplement of paper PMC13380429

System: Vero E6 infected with SARS-CoV-2
Test: SARS-CoV-2 infection rate relative to infected DMSO; higher = more infection, active = 60 or less
Conditions: 24 h

| SMILES | SARS-CoV-2 infection rate |
| --- | --- |
| NCC(=O)O (10 µM) | 104% (inactive) |
| Cc1c(CC(C)(C)C(=O)O)n(Cc2ccc(Cl)cc2)c2ccc(F)cc12 (10 µM) | 113% (inactive) |
| CN1C(=O)OC(C)(C)C1=O [trimethadione] (10 µM) | 106% (inactive) |
| CCCCCC(=O)O[C@]1(C(C)=O)CC[C@H]2[C@@H]3CCC4=CC(=O)CC[C@]4(C)[C@H]3CC[C@@]21C [17-hydroxyprogesterone-caproate] (10 µM) | 85.5% (inactive) |
| CO[C@]12C[C@@H](COC(=O)c3cncc(Br)c3)CN(C)[C@@H]1Cc1cn(C)c3cccc2c13 [nicergoline] (10 µM) | 81% (inactive) |
| CCCn1c(=O)c2[nH]c(-c3cnn(Cc4cccc(C(F)(F)F)c4)c3)nc2n(CC)c1=O (10 µM) | 103% (inactive) |
| C[C@@H]([C@@H](O)c1ccc(O)cc1)N1CCC(O)(c2ccccc2)CC1 [traxoprodil] (10 µM) | 108% (inactive) |
| O=C(O)CCCCCCCC(=O)O [azelaic-acid] (10 µM) | 104% (inactive) |
| CCCN(CCC)CCc1ccc(OC)c(OCCc2ccccc2)c1 (10 µM) | 86.5% (inactive) |
| COc1ccc(S(=O)(=O)Nc2cccnc2Nc2ccc(O)cc2)cc1 (10 µM) | 106% (inactive) |
| COc1ccc(CCNCC(O)COc2cccc(C)c2)cc1OC (configuration not stated) [bevantolol] (10 µM) | 110% (inactive) |
| C#C[C@]1(OC(C)=O)CC[C@H]2[C@@H]3CCC4=CC(=O)CC[C@@H]4[C@H]3CC[C@@]21C [norethindrone-acetate] (10 µM) | 106% (inactive) |
